PfG6PD inh: PfG6PD (Plasmodium falciparum) enzyme inhibition; PfGluPho enzyme, NADPH resazurin-diaphorase fluorescence; AID 504690; inhibition, % at 20 µM; 350,000 tested, 0.78% active;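 active = inhibition reaching at least a set limit at 20 µM in the primary screen, cut at about 59% in these data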
Neddylation inh: inhibitors of human cullin neddylation | TR-FRET cullin neddylation, biochemical | 360,000 tested, 0.58% active | AID 651699 | calls only at 25 µM | P61081+Q13564; in the data active = inhibition above about 36%
Target sequence (P61081 whole entry, looked up): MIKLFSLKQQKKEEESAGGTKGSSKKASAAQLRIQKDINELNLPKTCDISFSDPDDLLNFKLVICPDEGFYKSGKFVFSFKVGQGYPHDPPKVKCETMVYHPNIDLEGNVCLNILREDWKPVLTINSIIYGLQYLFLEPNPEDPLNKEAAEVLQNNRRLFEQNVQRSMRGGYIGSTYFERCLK
Target sequence (Q13564 whole entry, looked up): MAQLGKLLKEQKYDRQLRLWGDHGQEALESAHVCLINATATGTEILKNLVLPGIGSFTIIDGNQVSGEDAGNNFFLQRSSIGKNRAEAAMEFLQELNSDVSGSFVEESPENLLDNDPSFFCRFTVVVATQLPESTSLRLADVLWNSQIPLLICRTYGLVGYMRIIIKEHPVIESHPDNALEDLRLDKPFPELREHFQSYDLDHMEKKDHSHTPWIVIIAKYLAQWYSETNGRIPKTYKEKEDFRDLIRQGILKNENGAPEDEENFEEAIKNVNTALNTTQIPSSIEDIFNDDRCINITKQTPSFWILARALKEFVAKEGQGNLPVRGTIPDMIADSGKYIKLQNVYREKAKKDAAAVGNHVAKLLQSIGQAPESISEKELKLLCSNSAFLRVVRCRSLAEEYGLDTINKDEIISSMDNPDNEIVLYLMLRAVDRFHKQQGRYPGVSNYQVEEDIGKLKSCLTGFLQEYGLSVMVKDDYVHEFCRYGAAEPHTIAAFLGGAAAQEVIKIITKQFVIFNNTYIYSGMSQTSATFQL
FAS-TE inh: blocks the thioesterase domain of human fatty acid synthase. P49327. recombinant FAS-TE, OMFH fluorogenic substrate, fluorescence endpoint. inhibition, % at 15 µM. 360,000 tested, 0.67% active. AID 602261;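 active = compounds whose normalised, plate-corrected inhibition of enzyme fluorescence in the single-dose primary screen is 50% or more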
proKLK7 act: activators of human kallikrein-7 zymogen; AID 652039; purified proKLK7, EDANS-DABCYL substrate fluorescence; 100% is mature enzyme control, 0% vehicle; P49862; 370,000 tested, 0.9% active; activation, % at 7 µM;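 active = activation above the mean of all tested compounds plus 3 SD, computed per campaign excluding outliers beyond control limits, cut at about 13% in these data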
FAS-TE inh conf: FAS thioesterase (human) inhibition, confirmation; shares compounds with FAS-TE inh; recombinant FAS-TE, OMFH fluorogenic substrate, fluorescence; inhibition, % at 15 µM; 2,300 tested, 45% active; AID 624325;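 active = compounds inhibiting the enzyme by at least 50% at 15 µM in any one of the replicates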
Large screens that a line does not name were inactive (follow-up assays come after a bar, where shown). Compounds with a hit are over-represented: about 2.7% of the library has one in this group of screens.

C[C@H]1/C=C/CC(=O)N[C@@H](c2ccc3ccccc3c2)[C@@H](C)/C=C/CC(=O)N[C@H]1c1ccc2ccccc2c1	none (no result: PfG6PD inh, Neddylation inh, FAS-TE inh)
CC(C)C[C@@]12C(=O)N(c3cccc(Cl)c3)C(=O)N1[C@H](c1ccc(Cl)cc1)[C@@H]1C(=O)N(C3CCCCC3)C(=O)[C@@H]12	FAS-TE inh 90 | FAS-TE inh conf inactive
COc1ccc(/C(C)=N/NC(=O)c2cc(-c3cccnc3)nc3ccccc23)cc1	none
CCC(Oc1ccccc1F)C(=O)NCCN1CCOCC1 (stereo unspecified)	none
CCCn1c(=N)c(S(=O)(=O)c2ccccc2)cc2c(=O)n3ccccc3nc21	none (not shown: Neddylation inh)
CSc1ccc(C=Nn2c(-c3cc(C)[nH]n3)n[nH]c2=S)cc1	none (no result: PfG6PD inh, Neddylation inh, FAS-TE inh)
CC(C)(C)c1ccc(NC(=O)COC(=O)CCN2C(=O)c3cccc([N+](=O)[O-])c3C2=O)cc1	FAS-TE inh 83.3 | FAS-TE inh conf inactive
Cc1cccc(NC(=S)N/N=C2\CC(C)(C)Oc3ccc(O)cc32)c1	none
O=C(Nc1ncc2c(n1)-c1ccccc1OC2)c1cccc([N+](=O)[O-])c1	FAS-TE inh 54.7 | FAS-TE inh conf 64.2
COc1ccc(NC(=O)c2cc3cc(OC)ccc3oc2=O)cc1	none
Cc1ccc(S(=O)(=O)Oc2ccc(/C=C(/NC(=O)c3ccccc3)C(=O)Nc3ccccc3)cc2)cc1	FAS-TE inh 55.1 | FAS-TE inh conf inactive
Cc1cccc(OCCn2nc(C(=O)O)c3ccccc3c2=O)c1	none
COc1ccc(-c2coc3cc(OC)ccc3c2=O)cc1	none
CC[C@@]12C(=O)N(c3ccc(OC)cc3)C(=O)N1[C@H](c1ccc(Cl)cc1)[C@@H]1C(=O)N(C3CCCCC3)C(=O)[C@@H]12	FAS-TE inh 67 | FAS-TE inh conf inactive
Cc1cccc(-c2cccc3c4c([nH]c23)[C@@H]2C[C@H](N(C)C(=O)c3cccc(Cl)c3)[C@H]([C@H](C)O)CN2CC4)c1	none (no result: PfG6PD inh, Neddylation inh, FAS-TE inh)
Cc1ccc(S(=O)(=O)N(C)C[C@@H]2OCCCC[C@H](C)Oc3ccc(NC(=O)Nc4ccc(F)cc4)cc3C(=O)N([C@H](C)CO)C[C@H]2C)cc1	FAS-TE inh 62.5 | FAS-TE inh conf inactive
O=C(Nc1cccc(C(=O)O)c1)/C(=C/c1cccc([N+](=O)[O-])c1)NC(=O)c1cccc(Br)c1	FAS-TE inh 62 | FAS-TE inh conf 58
O=C(Nc1nccs1)c1cc2c(s1)-c1ccccc1OC2	none (not shown: Neddylation inh)
COc1ccc(NC(=O)/C(=C\c2ccc(OS(=O)(=O)c3ccc(C)cc3)cc2)NC(=O)c2ccccc2)cc1	FAS-TE inh 54.4 | FAS-TE inh conf inactive
CC1(C)CC2CC(C)(CN2S(=O)(=O)c2ccc(C(=O)Nc3ccc(Cl)c(S(=O)(=O)N4CCOCC4)c3)cc2)C1 (stereo unspecified)	FAS-TE inh 80 | FAS-TE inh conf inactive
O=C(/C=C/c1cccc([N+](=O)[O-])c1)NCCSCc1ccccc1Cl	FAS-TE inh 75.4 | FAS-TE inh conf inactive
COc1ccc(-c2nnc(N(C)C(=O)C3CCCO3)s2)cc1 (stereo unspecified)	none
COCCn1c(=N)c(C(=O)NCCc2ccc(OC)cc2)cc2c(=O)n3cccc(C)c3nc21	none
O=C(c1ccco1)N1CCC(Oc2cccnc2)CC1	none (no result: PfG6PD inh, Neddylation inh, FAS-TE inh)
COc1ccc(-c2c(C)c3cc(O)ccc3oc2=O)cc1OC	none
Cc1ccc2cc3cc(C(=O)N4CCCCC4C)oc3nc2c1 (stereo unspecified)	FAS-TE inh 84 | FAS-TE inh conf 61
Cc1cccc(C)c1N1CCN(C(c2ccnc3ccccc23)c2nnnn2-c2ccc3c(c2)OCCO3)CC1 (stereo unspecified)	FAS-TE inh 79.4 (no result: PfG6PD inh) | FAS-TE inh conf inactive
Cc1ccc(S(=O)(=O)Nc2ccc3c(c2)C(=O)N([C@H](C)CO)C[C@H](C)[C@@H](CN(C)Cc2ccc(-c4ccccc4)cc2)O3)cc1	FAS-TE inh 81.4 (no result: proKLK7 act) | FAS-TE inh conf inactive
CC(C)C[C@@]12C(=O)N(c3cccc(Br)c3)C(=O)N1[C@H](c1ccc(Cl)cc1)[C@@H]1C(=O)N(C3CCCCC3)C(=O)[C@@H]12	FAS-TE inh 92 | FAS-TE inh conf inactive
COc1ccc2cc3cc(C(=O)N4CC(C)CC(C)C4)oc3nc2c1 (stereo unspecified)	FAS-TE inh 69 (no result: proKLK7 act) | FAS-TE inh conf 75
COc1cc(NC(=O)c2cccc3c(-c4cnn(C)c4)coc23)cc(OC)c1OC	none (no result: PfG6PD inh)
Cc1coc2cc3oc(=O)c(CCC(=O)NCCCn4ccnc4)c(C)c3cc12	none (not shown: Neddylation inh)
